Consider 14 compounds from PubChem BioAssay.

Values joined by “and” are separate entries in the source; they are usually repeats but may differ in a detail not shown here. Identical values can stand only once. Values without a mark were called inactive. No rule for the calls is given here.

The nature of one test: inhibitors of hydroxyurea-induced Chk1 phosphorylation, primary screen, imaging, HeLa, phospho-Chk1 antibody, percent positive cells (AID 1186). The conditions noted are these: hydroxyurea-induced phospho-Chk1 immunofluorescence imaging, higher = more signal.
In the case of `C=CCN(C(=O)C1N(C(C)(C)CO)C(=O)C2C(C(=O)O)C3C=CC21O3)C(C)(C)C` (stereo not drawn), the z-score was -0.518 and 1.17.

For `CC(CO)N1C(=O)[C@@H]2C3C(=O)OCCC=C[C@H]3OC23C=CCN(C(C)(C)C)C(=O)[C@@H]13` (stereo partly drawn), the z-score is 0.545 and -0.0027.

Consider `C=CCN(Cc1ccccc1)C(=O)C1N(c2c(Cl)cccc2CO)C(=O)C2C(C(=O)O)C3C=CC21O3` (stereo not drawn), for which the z-score is -0.544 and -0.696.

In the case of `CCOC(=O)C[C@H]1[C@H](OC(=O)c2ccccc2-c2ccccc2)[C@@H](NC(=O)c2ccccc2)c2cc(OCCCO)ccc2N1C(=O)c1ccc2ccccc2n1`, the z-score was 0.105 and -0.0471.

With `C=CCN(CCCC)C(=O)C1N(CCOCCO)C(=O)C2C(C(=O)O)C3C=CC21O3` (stereo not drawn), the z-score was -0.24 and 0.924.

Consider `COC(=O)[C@@]1(Cc2ccccc2)[C@H]2c3cc(C(=O)N(C)C)n(Cc4ccc(C)c(F)c4F)c3C[C@H]2CN1C(=O)c1ccccc1`, for which the z-score was -0.387 and 0.293.

As for `C=CCN(C(=O)C1N(CCCCCCO)C(=O)C2C(C(=O)O)C3C=CC21O3)C(C)(C)C` (stereo not drawn), the z-score was -0.178 and -0.102.

On to `C=C[C@@H](OC)[C@H](O)c1ccc(OC)c(O)c1`, for which the z-score was 0.719 and -0.433.

`C=CCN(C(=O)C(c1cccs1)N(C(=O)/C=C\C(=O)O)C(C)(C)CO)c1ccc(OC)cc1` (stereo not drawn): the z-score is -0.951 and -0.63.

With `CCOC(=O)[C@@H]1CC=C2CC1C(=O)N1CCC[C@@H]1[C@H]2O[Si](C)(C)C(C)(C)C` (stereo partly drawn), the z-score was 0.113 and -0.726.

Turning to `C=CCN(C(=O)C1N(c2c(Cl)cccc2CO)C(=O)C2C(C(=O)O)C3C=CC21O3)C(C)(C)C` (stereo not drawn), the z-score is -0.198 and -0.391.

With `C=CC[C@@H](O)c1ccc(OCCO)cc1`, the z-score is -0.442 and -0.507.

Regarding `C=CCN(C(=O)C(c1cccs1)N(C(=O)/C=C\C(=O)O)c1c(Cl)cccc1CO)c1ccc(OC)cc1` (stereo not drawn), the z-score was -0.0464 and 0.245.

For the compound `CCCCCN1CC=CC23O[C@@H]4C=CCCOC(=O)C4[C@H]2C(=O)N(C(C)CO)[C@@H]3C1=O` (stereo partly drawn), the z-score was -0.605 and 0.667.

The next test can be described thus: inhibitors of hydroxyurea-induced Chk1 phosphorylation, primary screen, imaging, HeLa, phospho-Chk1 nuclear intensity (AID 1187). Also: test concentration not given here. The conditions noted are these: hydroxyurea-induced phospho-Chk1 immunofluorescence imaging, higher = more signal.
`C=CCN(C(=O)C1N(C(C)(C)CO)C(=O)C2C(C(=O)O)C3C=CC21O3)C(C)(C)C` (stereo not drawn): the z-score is -0.112 and 0.674.

As for `CC(CO)N1C(=O)[C@@H]2C3C(=O)OCCC=C[C@H]3OC23C=CCN(C(C)(C)C)C(=O)[C@@H]13` (stereo partly drawn), the z-score is -0.0537 and -0.28.

For the compound `C=CCN(Cc1ccccc1)C(=O)C1N(c2c(Cl)cccc2CO)C(=O)C2C(C(=O)O)C3C=CC21O3` (stereo not drawn), the z-score is -0.649 and -0.167.

Consider `CCOC(=O)C[C@H]1[C@H](OC(=O)c2ccccc2-c2ccccc2)[C@@H](NC(=O)c2ccccc2)c2cc(OCCCO)ccc2N1C(=O)c1ccc2ccccc2n1`, for which the z-score was 0.118 and -0.0805.

As for `C=CCN(CCCC)C(=O)C1N(CCOCCO)C(=O)C2C(C(=O)O)C3C=CC21O3` (stereo not drawn), the z-score was -0.299 and 0.869.

With `COC(=O)[C@@]1(Cc2ccccc2)[C@H]2c3cc(C(=O)N(C)C)n(Cc4ccc(C)c(F)c4F)c3C[C@H]2CN1C(=O)c1ccccc1`, the z-score is -0.653 and 0.169.

With `C=CCN(C(=O)C1N(CCCCCCO)C(=O)C2C(C(=O)O)C3C=CC21O3)C(C)(C)C` (stereo not drawn), the z-score was -0.0517 and 0.113.

For `C=C[C@@H](OC)[C@H](O)c1ccc(OC)c(O)c1`, the z-score is -0.0654 and 0.0937.

On to `C=CCN(C(=O)C(c1cccs1)N(C(=O)/C=C\C(=O)O)C(C)(C)CO)c1ccc(OC)cc1` (stereo not drawn), for which the z-score was -1.17 and -0.0664.

On to `CCOC(=O)[C@@H]1CC=C2CC1C(=O)N1CCC[C@@H]1[C@H]2O[Si](C)(C)C(C)(C)C` (stereo partly drawn), for which the z-score is 0.0897 and -0.761.

Turning to `C=CCN(C(=O)C1N(c2c(Cl)cccc2CO)C(=O)C2C(C(=O)O)C3C=CC21O3)C(C)(C)C` (stereo not drawn), the z-score is 0.0398 and 1.14.

On to `C=CC[C@@H](O)c1ccc(OCCO)cc1`, for which the z-score is 0.186 and -0.0561.

With `C=CCN(C(=O)C(c1cccs1)N(C(=O)/C=C\C(=O)O)c1c(Cl)cccc1CO)c1ccc(OC)cc1` (stereo not drawn), the z-score is 0.0355 and 0.636.

`CCCCCN1CC=CC23O[C@@H]4C=CCCOC(=O)C4[C@H]2C(=O)N(C(C)CO)[C@@H]3C1=O` (stereo partly drawn): the z-score is 0.0018 and 0.28.
